Screening results as filed in PubChem.
A1 inh: inhibitors of the anti-apoptotic protein A1, read as caspase activation | caspase activation, % (test concentration not listed) | 330,000 compounds, 0.066% hits | MEF A1-2A-BIM cells, Caspase-Glo 3/7 luminescence, 3 h; percent of clofoctol response, vehicle zero;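 active = over half of replicate activation scores above 10%, or exactly half above 10 with the replicate mean above 10; inconclusive = replicate mean below 10 yet half the replicates above 10; inactive = over half of replicates below 10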
VLA-4 inh: inhibition in a human VLA-4 binding assay | P13612 | VLA-4 expressing cells, ligand binding flow cytometry | inhibition, % (about 7 µM as worked out from the volumes in the protocol) | 330,000 compounds, 0.2% hits; in the data active = inhibition above about 50%
Efflux pump inh: inhibitors of Candida antifungal efflux pumps expressed in yeast; S. cerevisiae Candida pump triplex, Nile Red efflux; inhibition, % at 10 µM; 330,000 compounds, 0.44% hits;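 active = plate passing quality check with inhibition over a set limit, or well fluorescence over plate mean plus 4 SD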;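 note: Nile Red retained in pooled yeast measured as flow cytometry median fluorescence; higher means more Nile Red kept so more efflux inhibition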
AHR activator: human AHR activation. P35869. AHR-responsive luciferase reporter cells, luminescence. activation, % at 5 µM. 320,000 compounds, 2.5% hits; in the data active = activation above about 47%
ALR inh: human ALR oxidase inhibition via reduced H2O2 | P55789 | purified ALR, DTT oxidation, H2O2 HRP-luminol luminescence | inhibition, % (test concentration not listed) | 290,000 compounds, 3.8% hits;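 active = mean replicate inhibition above about 79%, with every replicate also reaching it, limit read from the data; inconclusive = only one of the two criteria met; inactive = mean below limit and not every replicate reaching it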
Mot1-301 SUMO: blocks SUMOylation pathway, rescuing yeast Mot1-301 growth. S. cerevisiae Mot1-301 growth rescue, ATP luminescence, 38.5C; percent above DMSO median, 100 means doubled. growth rescue, % at 18.8 µM. 320,000 compounds, 1% hits. AID 2716;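 active = every valid replicate shows activation above 250% relative to neutral control wells; inactive = the rest, any valid replicate at or below 250%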
A number is an active result. An excerpt weighted towards active compounds, which were near 7.2% of everything screened.

`Cc1cc(C)c2nc3sc(C(=O)N4CCOCC4)c(N)c3cc2c1` gave A1 inh inactive, VLA-4 inh inactive, Efflux pump inh inactive, AHR activator 72, ALR inh inactive and Mot1-301 SUMO inactive.
Cc1ccccc1-c1nnc(SCC(=O)Nc2ccc3c(c2)OCCO3)n1N was read as A1 inh inactive, VLA-4 inh inactive, Efflux pump inh inactive, AHR activator inactive, ALR inh 98.1 and Mot1-301 SUMO inactive.
CC(C)NC(=O)Nc1cccs1 was read as A1 inh inactive, VLA-4 inh inactive, Efflux pump inh inactive, AHR activator inactive, ALR inh 97 and Mot1-301 SUMO inactive.
For N#CC1=C(N)Oc2cc(N)ccc2C1c1ccsc1 (stereo not drawn) the results were A1 inh inactive, VLA-4 inh inactive, Efflux pump inh inactive, AHR activator 84, ALR inh inactive and Mot1-301 SUMO inactive.
COc1cccc(C(=O)NC(=S)Nc2ccccc2N2CCCCC2)c1 was read as A1 inh inactive, VLA-4 inh inactive, Efflux pump inh inactive, AHR activator 73, ALR inh inactive and Mot1-301 SUMO inactive.
For Cc1cccc(-n2c(N)cc(=O)nc2SCC(=O)Nc2cc(C)on2)c1 the results were A1 inh inactive, VLA-4 inh inactive, Efflux pump inh inactive, AHR activator inactive, ALR inh inactive and Mot1-301 SUMO inactive.
Screening CC(=O)Nc1ccc(NC2=Nc3ccccc3N3C2=Nc2c(c(C)nn2-c2ccccc2)C3c2ccccc2)cc1 (stereo not drawn) returned A1 inh inactive, VLA-4 inh inactive, Efflux pump inh inactive, AHR activator inactive, ALR inh inactive and Mot1-301 SUMO inactive.
Screening Cc1ccccc1CSc1nnc(C)c(=O)[nH]1 returned A1 inh inactive, VLA-4 inh inactive, Efflux pump inh inactive, AHR activator inactive, ALR inh 90.8 and Mot1-301 SUMO inactive.
`COc1ccc(/C(=C/c2ccc(OC(F)F)c(OC)c2)C(=O)O)cc1OC` gave A1 inh inactive, VLA-4 inh inactive, Efflux pump inh inactive, AHR activator inactive, ALR inh inactive and Mot1-301 SUMO inactive.
Cc1cc(C)c2c(c1)-c1cc(C)nn1C(c1ccc3c(c1)OCO3)N2 (stereo not drawn) was read as A1 inh inactive, VLA-4 inh inactive, Efflux pump inh inactive, AHR activator inactive, ALR inh inactive and Mot1-301 SUMO inactive.
Screening O=C(CSCC(=O)OCC(=O)c1ccc(Br)cc1)Nc1ccc(Br)cc1 returned A1 inh inactive, VLA-4 inh inactive, Efflux pump inh inactive, AHR activator inactive, ALR inh inactive and Mot1-301 SUMO inactive.
Screening CCCCn1c(=O)c(CCC(=O)OCC(=O)Nc2cccc3ccccc23)nc2ccccc21 returned A1 inh inactive, VLA-4 inh inactive, Efflux pump inh inactive, AHR activator inactive, ALR inh inactive and Mot1-301 SUMO inactive.
Screening COc1ccc(Cl)cc1C(=O)NNC1CC(=O)N(Cc2ccc(Cl)cc2)C1=O (stereo not drawn) returned A1 inh inactive, VLA-4 inh inactive, Efflux pump inh inactive, AHR activator inactive, ALR inh inactive and Mot1-301 SUMO inactive.
For CC1(C)Cc2cccc(OCC(=O)NCc3ccccc3F)c2O1 the results were A1 inh inactive, VLA-4 inh inactive, Efflux pump inh inactive, AHR activator inactive and Mot1-301 SUMO inactive.
Screening COc1ccc(OC)c(Nc2nc(-c3sc(NC(=O)C(C)(C)C)nc3C)cs2)c1 returned A1 inh inactive, AHR activator 61, ALR inh inactive and Mot1-301 SUMO inactive.
OCCC1CN(Cc2cc3c(cc2Cl)OCO3)CCN1C1CCCC1 (stereo not drawn) was read as A1 inh inactive, VLA-4 inh inactive, Efflux pump inh inactive, AHR activator inactive and Mot1-301 SUMO inactive.
For COc1cc(NC(=O)CSc2nc(=O)n(CCN3CCOCC3)c3c2CCC3)cc(OC)c1 the results were A1 inh inactive, VLA-4 inh inactive, Efflux pump inh inactive, AHR activator inactive, ALR inh 96.9 and Mot1-301 SUMO inactive.
`COc1ccc(-c2nc(N=Nc3ccc(O)cc3)n[nH]2)cc1` gave A1 inh inactive, VLA-4 inh inactive, Efflux pump inh inactive, AHR activator inactive and Mot1-301 SUMO inactive.
Screening CC(C(=O)Nc1ccc(N(C)C)cc1)N1C(=O)c2ccccc2S1(=O)=O (stereo not drawn) returned A1 inh inactive, VLA-4 inh inactive, Efflux pump inh inactive, AHR activator inactive, ALR inh 99 and Mot1-301 SUMO inactive.
`CN(C)c1ccc(NC(=O)CN2CCN(CC(=O)Nc3ccc(F)cc3)CC2)cc1` gave A1 inh inactive, VLA-4 inh inactive, Efflux pump inh inactive, AHR activator inactive, ALR inh 98.9 and Mot1-301 SUMO inactive.
Screening N#C/C(=C\c1cccs1)c1nc2ccccc2[nH]1 returned A1 inh inactive, VLA-4 inh inactive, Efflux pump inh inactive, AHR activator inactive and Mot1-301 SUMO inactive.
CCOC(=O)COc1ccc(Br)cc1/C=C/c1[nH]c(=O)[nH]c(=O)c1[N+](=O)[O-] was read as A1 inh inactive, VLA-4 inh inactive, Efflux pump inh inactive, AHR activator inactive, ALR inh 97 and Mot1-301 SUMO inactive.
For Cc1ccc(Nc2nc(CSc3nnnn3C)cs2)cc1 the results were A1 inh inactive, VLA-4 inh inactive, Efflux pump inh inactive, AHR activator inactive and ALR inh 99.
Screening CC(C)Sc1nnc(-c2ccc(S(=O)(=O)N3CCOCC3)cc2)n1C returned A1 inh inactive, VLA-4 inh inactive, Efflux pump inh inactive, AHR activator inactive and Mot1-301 SUMO inactive.
O=C(O)CCn1cc(/C=C2/NC(=S)N(c3ccccc3)C2=O)c(-c2ccccc2)n1 was read as A1 inh inactive, VLA-4 inh inactive, Efflux pump inh inactive, AHR activator inactive, ALR inh 97 and Mot1-301 SUMO inactive.
CCNC(=S)NCc1ccco1 was read as A1 inh inactive, VLA-4 inh inactive, Efflux pump inh inactive, AHR activator inactive, ALR inh inactive and Mot1-301 SUMO inactive.
O=C(CCN1C(=O)c2ccccc2S1(=O)=O)Nc1ccc(Cl)cc1 was read as A1 inh inactive, VLA-4 inh inactive, Efflux pump inh inactive, ALR inh inactive and Mot1-301 SUMO inactive.
For CCOc1ccccc1N(CC(=O)Nc1ccc2c(c1)OCO2)S(C)(=O)=O the results were A1 inh inactive, VLA-4 inh inactive, Efflux pump inh inactive, AHR activator 69.4, ALR inh inactive and Mot1-301 SUMO inactive.
`COc1ccc(/C=C2\C(=O)ON=C2c2ccccc2)cc1` gave A1 inh inactive, VLA-4 inh inactive, Efflux pump inh inactive, AHR activator inactive, ALR inh 98 and Mot1-301 SUMO inactive.
Screening Cc1ccc(S(=O)(=O)CCC(=O)N(CCCN2CCOCC2)c2nc3ccccc3s2)cc1 returned A1 inh inactive, VLA-4 inh inactive, Efflux pump inh inactive, AHR activator inactive, ALR inh 98 and Mot1-301 SUMO inactive.
